From PubChem BioAssay (NCI)
About 79,000 compounds went through this panel and 15% of them were active in at least one assay; those are over-represented in the sample as a whole. Cut-off read from the data, not from the text of the source: active = growth inhibition above about 70%; inactive = the rest.

Tests used:
[1] = NCI Yeast Anticancer Drug Screen. Data for the rad50 strain (AID 155);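 note: 0% = growth of vehicle-only cultures of the same strain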; conditions: S. cerevisiae rad50 strain growth inhibition; at 50.0 µM; active compounds read high
In short: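 Vehicle-treated cultures provide the reference for the growth inhibition reported for compound-exposed, repair-deficient yeast.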

[2] = NCI Yeast Anticancer Drug Screen. Data for the mec2-1 strain (AID 157); conditions: S. cerevisiae mec2-1 strain, at 50.0 µM, active compounds read high
In short: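 mec2-1 yeast strain, carrying an alteration in DNA damage repair or cell cycle control, was exposed to compounds; growth inhibition was measured relative to vehicle-treated controls.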

[3] = NCI Yeast Anticancer Drug Screen. Data for the sgs1 mgt1 strain (AID 161);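 note: 0% = growth of cultures given vehicle only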; conditions: S. cerevisiae sgs1 mgt1 strain, at 50.0 µM, active compounds read high
In short: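 Growth of a repair-deficient yeast mutant was monitored after compound treatment and expressed as inhibition relative to vehicle-treated cultures.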

[4] = NCI Yeast Anticancer Drug Screen. Data for the cln2 rad14 strain (AID 165);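 note: 0% = growth equal to vehicle treated cultures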; conditions: S. cerevisiae cln2 rad14 strain, at 50.0 µM, active compounds read high
In short: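 Yeast carrying cln2 and rad14 alterations (cell cycle control and DNA damage repair) were exposed to compounds. Growth inhibition was measured against vehicle-treated controls.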

[5] = NCI Yeast Anticancer Drug Screen. Data for the bub3 strain (AID 167); conditions: S. cerevisiae bub3 mutant strain, at 50.0 µM, active compounds read high
In short: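 Mutant yeast screening strain plus compound; vehicle-treated cultures serve as the 0% inhibition reference.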

[6] = NCI Yeast Anticancer Drug Screen. Data for the mlh1 rad18 strain (AID 175); conditions: S. cerevisiae mlh1 rad18 strain growth inhibition; at 50.0 µM; active compounds read high
In short: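 Growth inhibition of the yeast strain was measured after compound exposure and expressed relative to vehicle-treated controls. The strain carries defined defects in DNA damage repair.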

Measured: growth inhibition

CC(O)(c1ccco1)c1nc2ccccc2s1 (stereo unspecified)
inactive: [1] -10.4% | [2] 15.6% | [3] 0.55% | [4] -6.2% | [5] -1.25% | [6] -11.8%

O=C(O)C(CCc1ccccn1)c1ccccc1 (stereo unspecified)
inactive: [1] -4.2% | [2] -26.2% | [3] -26.2% | [4] -17.6% | [5] -44.4% | [6] -0.55%

O=S(Nc1ccc(Br)cc1)c1ccccc1 (stereo unspecified)
inactive: [1] -3.5% | [2] -0.35% | [3] 5.65% | [4] -8.2% | [5] 3.4% | [6] 1.55%

COC(=O)c1cc(-c2ccccc2)nc2c(Cl)cc(Cl)cc12
inactive: [1] -4.4% | [2] -12.1% | [3] -5.55% | [4] -28.6% | [5] 11.7% | [6] -14.4%

CC(C)(CO)NC(=O)c1cccs1
inactive: [1] 14.8% | [2] 5.15% | [3] 1.45% | [4] 12.7% | [5] -4.35% | [6] -20%

CNSC1CCC2(C)C(=CCC3C2CCC2(C)C(C(C)CCCC(C)C)CCC32)C1 (stereo unspecified)
inactive: [1] -1.3% | [2] 1.7% | [3] -9.6% | [4] -5.05% | [5] -3% | [6] 10%

CCCCOC(=O)c1ccccc1OC
inactive: [1] -16.1% | [2] 7.2% | [3] -2.3% | [4] 16.9% | [5] 12.1% | [6] -6.9%

COc1ccc(OC)c(C(=O)C=C(C(F)(F)F)C(F)(F)F)c1
inactive: [1] -7.65% | [2] -0.95% | [3] -3.8% | [4] -41.6% | [5] -9.3% | [6] 58.9%

CCCCC(CC)OC(=O)Cc1ccccc1 (stereo unspecified)
inactive: [1] 10.9% | [2] -4.25% | [3] 13.1% | [4] -6.5% | [5] -4.45% | [6] 16.5%

CCO/C(O)=c1/s/c(=C2/SC(=S)N(c3ccc(C)cc3)C2=O)n(-c2ccccc2)c1=N
inactive: [1] -3.8% | [2] -16.8% | [3] -16.4% | [4] -55.5% | [5] -21.4% | [6] -28.4%

Cc1ccc(S(=O)(=O)NC2(C=O)CCCC3CCCCC32)cc1 (stereo unspecified)
inactive: [1] 33% | [2] 6% | [3] -5.45% | [4] -9.15% | [5] 0% | [6] 20.6%

CNC(=S)C(N)CCCC1NC(=S)N(C)C1=O (stereo unspecified)
inactive: [1] 7% | [2] 6.8% | [3] -21.9% | [4] 16.7% | [5] 8.95% | [6] 0.7%

CC(=O)OC(C)N(C(C)=O)c1ncc([N+](=O)[O-])s1 (stereo unspecified)
inactive: [1] -21.8% | [2] 2.4% | [3] -2.95% | [4] -14.3% | [5] 46.5% | [6] 4.55%

O=C1C2C3C=CC(C2C(=O)N1COP(=O)(O)O)C1C2C(=O)N(COP(=O)(O)O)C(=O)C2C31 (stereo unspecified)
inactive: [1] 2.1% | [2] 0.3% | [3] 0.95% | [4] 19.1% | [5] -11.2% | [6] -14.1%

C=C(C)/C=N/NS(=O)(=O)c1ccc(C)cc1
inactive: [1] -14.6% | [2] 9.65% | [3] 6.7% | [4] -26.1% | [5] -18.1% | [6] 4.9%

CCOc1ccc(C(=O)OCCCl)cc1
inactive: [1] 9.85% | [2] 0.75% | [3] -3.1% | [4] 5.25% | [5] 6.75% | [6] 10.6%

Brc1ccc(C=C2c3ccccc3-c3ccccc32)cc1
inactive: [1] -11.1% | [2] -8% | [3] -16.4% | [4] 6.85% | [5] 7.65% | [6] 1.95%

O=C(O)c1cc(Cl)cc([N+](=O)[O-])c1
inactive: [1] 41.1% | [2] -3% | [3] 52.5% | [4] 19.3% | [5] 23% | [6] 52.9%

O=C1CCN2CCC(=O)c3c2c(cc2ccccc32)N1
inactive: [1] 6.25% | [2] -15.8% | [3] -4.45% | [4] 10.3% | [5] -12.7% | [6] -12.6%

CCOC(=O)c1[nH]c(Cc2[nH]c(Cc3[nH]c(C(=O)OCC)c(C)c3C(=O)OCC)c(C(=O)OCC)c2C)c(C(=O)OCC)c1C
inactive: [1] 36.1% | [2] 21.2% | [3] 45.2% | [4] 37.5% | [5] 24.7% | [6] 8.55%

C[n+]1cccc(/C=C/C(=O)Nc2ccccc2)c1
inactive: [1] 5.8% | [2] 7% | [3] -24.1% | [4] 5.95% | [5] 12.1% | [6] 19.4%
